Screening data deposited in PubChem by National Center for Advancing Translational Sciences (NCATS).
IMPase Li cell: membrane-permeable IMPase blocker, potentiated with lithium | CHO-M1 cells, IP1 TR-FRET (IP-One), carbachol + lithium | actives 0.35% (n = 210,000) | Potency, µM (doses to about 59.4 µM), for the others: at the top dose activity, negative = IMPase inhibition, actives largely listed as inhibitors | AID 1457;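 further: IP1 builds up when IMPase is blocked and the TR-FRET signal falls; plate controls were basal vehicle for no effect and high inhibitor control for full effect; nearly all actives have a fitted effect of over 50% in size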
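CHO-M1, 2000 cells/well, 16–30 h culture; cpd + low Li+, 30 min 37C; lysis with d2-IP1/Eu-anti-IP1 Ab, 10 min RT; TR-FRET 665/620 ratio and 620 channel; AC50 via Hill.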
NPSR antag: blocks cAMP signaling of the human neuropeptide S receptor. actives 1% (n = 220,000). Q6W5P4. CHO-NPSR cells, cAMP TR-FRET, antagonist mode. Potency, µM (series often up to 38.3 µM), for inactives: at the highest dose activity change, negative = inhibition, hits mostly inhibitors; further: nearly all actives have a fitted effect of over 50% in size
Target sequence (Q6W5P4 whole entry, looked up): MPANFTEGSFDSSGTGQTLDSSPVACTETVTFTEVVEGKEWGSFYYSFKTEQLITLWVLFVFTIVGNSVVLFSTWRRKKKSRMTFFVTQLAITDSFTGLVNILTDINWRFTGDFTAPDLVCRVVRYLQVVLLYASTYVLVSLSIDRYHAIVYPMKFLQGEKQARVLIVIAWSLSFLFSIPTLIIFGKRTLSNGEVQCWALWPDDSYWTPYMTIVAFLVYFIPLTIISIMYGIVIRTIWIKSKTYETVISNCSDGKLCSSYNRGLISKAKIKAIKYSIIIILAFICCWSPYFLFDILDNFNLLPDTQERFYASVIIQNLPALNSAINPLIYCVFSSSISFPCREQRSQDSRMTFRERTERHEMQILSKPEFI
ERK EGF inh: EGF-driven ERK pathway inhibition; HEK293-V1b, EGF-stimulated phospho-ERK AlphaScreen; Potency, µM (highest dose often 11.5 µM), without a hit: at the top dose activity change, negative = inhibition, most hits filed as inhibitors; actives 0.41% (n = 130,000);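 further: plate controls were stimulated vehicle wells for no effect and unstimulated vehicle basal for full effect; nearly all actives have a fitted effect of over 55% in size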
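Cell line HEK293 (stable V1b), low serum overnight. Pretreatment: compound 30 min, 37C. EGF 25 nM, 5 min. Detection: SureFire AlphaScreen, 5 h RT. AC50 via standard Hill equation.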
* hit, by the source's call; ? = inconclusive; . = no result given; ! = not active in a repeat; [ ] = another dose, or the depositor's remark. This is one part of a sample in which hits are shown more often than they occur. The call rests on the fitted dose curve; in most records, active means well fitted curve in the direction sought with a large enough effect; inconclusive means small, poorly fitted or top-dose-only effect, or another doubt; inactive means no such curve, though single readings can be large; an effect the other way counts as inactive or inconclusive. Unless noted, on the % scale 0 is the no-effect control and ±100 the full control effect; potency means the concentration at half of the fitted maximal effect.

SMILES	IMPase Li cell	NPSR antag	ERK EGF inh
NC(=NCc1ccc(Cl)cc1Cl)NC(=O)c1nc(Cl)c(N)nc1N	5%	.	.
Cc1nc2sc(C(=O)Nc3ccccc3Cc3ccccc3)c(C)c2c(=O)[nH]1	.	-8%	10%[57.5 µM]
CCN(CCCNC(=O)C1c2ccccc2C(=O)N(CCOC)C1c1ccc(F)cc1)Cc1ccccc1 (stereo not drawn)	6%	10µM*	-2%
CCOC(=O)C1=C[C@@]2(CC)CCCN3CCc4c(n1c1ccccc41)C32 (stereo partly drawn)	9%	.	7%
CCC(C)NC(=O)CSc1nc2ccc(N3CCOCC3)cc2c(=O)n1CCc1ccccc1 (stereo not drawn)	13%[38.3 µM]	?	.
CCC(=O)Nc1ccc(-c2cc(-c3ccccc3)nc(-c3ccc(NC(=O)CC)cc3)n2)cc1	10µM*	3%[46.1 µM]	.
Clc1ccccc1/C=C\c1ccnc2ccccc12	1%	.	.
CCc1nnc(NC(=O)CSc2ncnc3c2cnn3-c2ccc(OC)cc2)s1	10µM*	-3%[46.1 µM]	.
O=C(Nc1ccc(Cl)cc1)c1cc2c(cc1O)[nH]c1ccccc12	.	-50%	-5%[57.5 µM]
O=[N+]([O-])c1ccc(/C=N/Nc2nc(N3CCCCCC3)nc(N3CCCCCC3)n2)o1	13%	6.3µM*	?
COc1cccc(-c2cncnc2NCc2ccccc2)c1	8%	.	36%
CC(=O)Nc1ccc(NC(=O)C(C)OC(=O)c2ccccc2NS(=O)(=O)c2cccs2)cc1 (stereo not drawn)	.	-57%	0%[57.5 µM]
COc1cc(OC)c2c(c1C(CCN1CCOCC1)c1ccc(N(C)C)cc1)OC(=O)CC2c1ccc(N(C)C)cc1 (stereo not drawn)	.	-20%	-6%[57.5 µM]
Oc1ccc(/C=N/N2CCN(C3c4ccccc4-c4ccccc43)CC2)cc1	.	-7%	?
Clc1cc2c(c(CSC3=NCN(CC4CC4)CN3)c1)OCOC2	-2%	.	.
N#Cc1c(-c2ccc(Cl)cc2)nc2n(c1=O)CCCS2	?	-8%[46.1 µM]	.
Cc1cc(OCC(=O)Nc2cc(-c3nn4c(C)nnc4s3)ccc2C)ccc1Cl	28µM*	?	.
COc1ccccc1/C=C/C(C)=O	-2%	8%	-7%
O=C(C1CCCCC1)N(CCN1CCN(c2ccccc2CO)CC1)c1ccccn1	-3%	.	.
Cc1oc(=O)c(NC(=O)c2cccc(Cl)c2)cc1C(=O)c1ccccc1	1%[38.3 µM]	7.9µM*	.
Cc1cc(N2C(=O)C(O)=C(C(=O)c3cccs3)C2c2ccc(F)cc2)no1 (stereo not drawn)	.	?	2%[57.5 µM]
Cc1ccc(Cn2ccc(NC(=O)c3cc(-c4ccccc4)on3)n2)cc1	17%[38.3 µM]	-18%[46.1 µM]	.
CC(C)CN(C[C@@H](O)[C@H](Cc1ccccc1)NC(=O)O[C@H]1CCOC1)S(=O)(=O)c1ccc(N)cc1	2%	.	.
COc1cccc(C2C(C(=O)c3cccs3)=C(O)C(=O)N2c2cc(C)on2)c1 (stereo not drawn)	10µM*	3%[46.1 µM]	.
Cc1[nH]c2ccccc2c1CCN(Cc1cccnc1)C(=S)Nc1cccc(F)c1	16%	-54%	2%
SMILES	IMPase Li cell	NPSR antag	ERK EGF inh
CC1=NN(c2ccccc2)C(=O)/C1=C/c1cccs1	11%	14%	5%
Cc1nc(SCC(=O)NC(C)c2ccccc2)c2oc3ccccc3c2n1 (stereo not drawn)	8%[38.3 µM]	1%[46.1 µM]	.
COc1cc2nc(N3CCN(C(=O)[C@@H]4COc5ccccc5O4)CC3)nc(N)c2cc1OC	7%	.	4%[25.7 µM]
O=[N+]([O-])c1ccc2c(N=Nc3ccc4ccccc4c3O)c(O)cc(S(=O)(=O)O)c2c1	8%	.	.
CCCCCC(=O)O[C@]1(C(C)=O)CC[C@H]2[C@@H]3CCC4=CC(=O)CC[C@]4(C)[C@H]3CC[C@@]21C	14%	10µM*	.
CC1C/C(=N/Nc2ccc([N+](=O)[O-])cc2[N+](=O)[O-])CC(C)(C)C1 (stereo not drawn)	11%	-10%[46.1 µM]	13µM*
COc1cccc2c1C(=O)c1c(O)c3c(c(O)c1C2=O)C[C@@](O)(C(=O)CO)C[C@@H]3OC1C[C@@H](N)[C@H](O)[C@H](C)O1 (stereo partly drawn)	17%	.	.
Cc1[nH]c2ccccc2c1CCN(Cc1cccnc1)C(=S)Nc1ccc(F)cc1	10%	7.9µM*	-18%
CCOC(=O)/C(=C\Nc1ccccc1C(F)(F)F)Sc1ncc(C(F)(F)F)cc1Cl	48%[38.3 µM]	?	.
CS(=O)(=O)N1CCN(c2ccccc2NC(=O)c2ccc(-c3ccc(Cl)cc3Cl)o2)CC1	10%[38.3 µM]	3.2µM*	.
Cc1ccccc1-n1c(SCC(=O)NC(N)=O)nc2sc(-c3ccccc3)cc2c1=O	11µM*	-38%	7%
CC(C)CC(O)C1CCN(C(=O)CCc2nnc(-c3ccccc3)o2)CC1 (stereo not drawn)	4%	-3%	8%
COc1ccc(OC)c(S(=O)(=O)N2CCC(C(=O)N(C)Cc3ccccc3)CC2)c1	.	-23%	0%[57.5 µM]
Cc1nc(-c2coc3c(O)c(O)ccc3c2=O)cs1	45%	.	-5%
COc1ccccc1CNc1ccnc(-c2ccc(N(C)C)cc2)n1	-1%	.	.
O=C(Nc1ccc(Cl)cc1)Nc1ccccc1Sc1ncc([N+](=O)[O-])s1	.	?	-3%[57.5 µM]
CCN(CC)CCN(C(=O)c1ccc(S(=O)(=O)N2CCCCC2)cc1)c1nc2cc3c(cc2s1)OCO3	15%	10µM*	-4%
COC(=O)c1cc(C)sc1NC(=O)C1C2C=CC(CC2)C1C(=O)O (stereo not drawn)	10µM*	-34%	2%
CCc1ccc(/C=C2\Oc3c(ccc(O)c3CN3CCN(C)CC3)C2=O)cc1	.	10µM*	-7%[57.5 µM]
OC[C@@H]1[C@@H](c2ccc(Cl)cc2)C(c2cccc(Cl)c2)=NN1c1ccccc1	-9%	.	.
CCOC(=O)c1ccc(N=c2sc(C(=O)OC)cc(=O)n2CCCN2CCOCC2)cc1	17%[38.3 µM]	13µM*!	3%[57.5 µM]
O=c1c2ccccc2cnn1-c1ccc2ccccc2c1	1%[38.3 µM]	-13%[46.1 µM]	.
OCC1O[C@H](OC2C(CO)O[C@@](O)(CO)C2O)C(O)C(O)C1O (stereo partly drawn)	31%	.	24%
N#CCCn1c(=O)c(CCc2ccccc2)nc2cnc(N3CCOCC3)nc21	-26%	.	-20%
CN(C)CCCNC(=O)/C(=C\C=C\c1ccccc1)NC(=O)c1ccc([N+](=O)[O-])cc1	.	-19%	-3%[57.5 µM]
SMILES	IMPase Li cell	NPSR antag	ERK EGF inh
CCNc1ncc2nc(-c3ccc(Cl)cc3)c(=O)n(Cc3cccs3)c2n1	-11%	.	.
O=c1oc2cc(O)c(Cl)cc2c2ccccc12	7.1µM*	7.9µM*	5%
COc1ccccc1CNN	-5%	-20%	-7%[57.5 µM]
COc1ccc(/C(O)=C2/C(=O)C(=O)N(CCN3CCOCC3)C2c2ccc(C)cc2)cc1 (stereo not drawn)	?	-4%[46.1 µM]	.
COC(=O)c1ccc(C#Cc2ccccc2)o1	.	-4%	-5%[57.5 µM]
CN(Cc1ccco1)c1cc(-c2ccoc2)ncn1	6%	.	.
Brc1ccc(Nc2ncnc3[nH]ncc23)cc1	.	-15%	?
CCOC(=O)/C(=N\Nc1ccccc1)S(=O)(=O)c1ccccc1	19%[38.3 µM]	-7%[46.1 µM]	.
CC(C)COC[C@H](CN(Cc1ccccc1)c1ccccc1)N1CCCC1	15%	.	13%[25.7 µM]
COC(=O)[C@@]1(Cc2ccccc2)[C@H]2c3cc(C(=O)N(C)C)n(Cc4ccsc4Br)c3C[C@H]2CN1C(=O)c1ccccc1	10%	.	4%
Cc1ccc(Cn2cc(SCC(=O)Nc3nccs3)c3ccccc32)cc1	37%[38.3 µM]	10µM*	.
CN(C)c1ncc2nc(-c3cccs3)c(=O)n(C)c2n1	-1%	.	.
CN(C)c1ccc(C(=C2C=CC(=[N+](C)C)C=C2)c2ccccc2)cc1	-1%	.	.
